# Rows were chosen to be rich in hits. Some 3.8% of all compounds tested hit in one or more screens of this group.
# SUMO Mot1 rescue: blocks SUMOylation pathway, rescuing yeast Mot1-301 growth | S. cerevisiae Mot1-301 growth rescue, ATP luminescence, 38.5C; percent above DMSO median, 100 means doubled | growth rescue, % at 18.8 µM | actives 1% (n = 320,000) | AID 2716;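 active means every valid replicate shows activation above 250% relative to neutral control wells; inactive means the rest, any valid replicate at or below 250%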;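 further: OY570 slx delta 5 strain wells were the positive control but not used for scaling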
# Yeast superoxide: yeast age-related superoxide inhibition as caloric restriction mimetic | S. cerevisiae aged cells, superoxide DHE fluorescence; active compounds read low | superoxide response (% of plate mean), % at 10 µM | actives 0.18% (n = 330,000) | AID 2690;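 active means superoxide response under a set limit, about three screen SD below normal, cut at about 65% in these data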;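 further: yeast aged for seven days with compound at 30 °C before DHE staining; 100% = average MFI of all compound-treated wells on the plate with controls excluded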
# MPTP inh: blocks calcium-induced mitochondrial swelling; isolated mouse mitochondria, Ca2+ swelling absorbance, 30 min; inhibition, % at 10 µM; actives 1.4% (n = 360,000);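 active means inhibition of 50% or more, scaled per plate between neutral and stimulator controls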;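 further: 0% = DMSO wells given calcium and 100% = 1 mM EGTA wells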
# FAS TE block: FAS thioesterase (human) inhibition | P49327 | inhibition, % at 15 µM | AID 602261 | recombinant FAS-TE, OMFH fluorogenic substrate, fluorescence endpoint | actives 0.67% (n = 360,000);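 active means compounds whose normalised, plate-corrected inhibition of enzyme fluorescence in the single-dose primary screen is 50% or more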;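 further: 0% = DMSO with enzyme and 100% = substrate without enzyme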
# aDG glyco act: alpha-DG glycosylation activation | Pro5-aDG cells, alpha-DG glycosylation AlphaScreen (IIH6); 0% Pro5, 100% B10-LARGE cell signal | activation, % at 10 µM | actives 0.22% (n = 360,000) | AID 624168;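 active means activation of at least 8% versus controls, or a plate z-score of at least 8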;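 further: Pro5 are CHO cells carrying HIG-tagged alpha-DG that lacks glycosylation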
# H9c2 protect: protects H9c2 cardiomyocytes from peroxide injury | H2O2 injury protection, ATPLite, 2 h | protection from H2O2 cell death, % at 20 µM | actives 0.63% (n = 360,000);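 active means compounds giving at least 50% protection of heart cells from peroxide-induced death in the single-dose screen, raw or plate-pattern-corrected value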;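 further: 0% = DMSO wells with peroxide and 100% = DMSO wells without peroxide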
# Mot1 SUMO dose: SUMO pathway inhibitors in yeast Mot1-301 growth. 2,300 tested, under 10 active. S. cerevisiae Mot1-301 galactose growth, ATP luminescence, 24 h; -100 = growth of slx-deleted rescue strain. shares compounds with SUMO Mot1 rescue. growth activity, percent, % at 42 µM;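 active means Signal drops as the depositor expects, and the fitted half-maximal dose is no more than ten times the top valid tested dose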;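 further: more negative values mean stronger growth rescue toward the control strain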
# * marks the source's active call; other numbers are inactive results; · = not tested or not shown; + = active, no number; [ ] = another dose, or the depositor's remark.
SMILES,SUMO Mot1 rescue,Yeast superoxide,MPTP inh,FAS TE block,aDG glyco act,H9c2 protect,Mot1 SUMO dose
CCc1ccccc1NC(=S)NNC(=O)c1ccccc1Cl,+,100,1,-5,1,-1,0
CC(=O)N1N=C(N)SC12CCCC2,+,102,-1,-4,0,2,0
COc1cccc(-c2cnc3c(NC(C)=O)cc(-c4ccc(C(=O)NC5CC5)cc4)cn23)c1,·,·,1,10,0,32,·
CC(=O)CSc1ncnc2sc3c(c12)CCC(C)C3 (configuration not stated),-2,92,2,19,0,-6,·
O=C(Cc1ccc(Cl)cc1Cl)OCC(=O)c1ccc[nH]1,581*,93,0,1,0,-12,1
O=C(Nc1cccc(C(=O)N2CCOCC2)c1)C1CCCC1,·,·,1,-5,0,-2,·
CCOC(=O)c1c(NCC2CCCO2)c2ccccc2[nH]c1=O (configuration not stated),-13,94,-4,-12,0,1,·
COc1ccc(/C=N/NC(=O)c2nnn(-c3nonc3N)c2-c2cccc(OC)c2)cc1,7,116,-2,6,0,-3,·
Cc1c(O)ccc(C(=O)CN2C(=O)c3ccccc3C2=O)c1O,876*,110,1,-1,0,7,2
COC(=O)c1ccc(/C=N/NC(=O)C(=O)NCC2CCCO2)cc1 (configuration not stated),731*,100,2,-6,0,4,1
CCN(C(=O)Cn1nc(C)c([N+](=O)[O-])c1C)c1c(N)n(Cc2ccccc2)c(=O)[nH]c1=O,376*,100,-1,-5,2,3,1
COc1ccccc1CNC(=O)C(C)Sc1ccc(C)cc1 (configuration not stated),416*,97,1,0,0,2,0
COC(=O)C1C2C=CC3(CN(CCc4ccccc4)C(=O)C13)O2 (configuration not stated),429*,99,1,-4,0,6,0[21 µM]
COc1ccc(Cn2nnnc2CN2CCN(c3ccc(OC)cc3)CC2)cc1,885*,111,-1,2,0,1,1
COc1ccccc1NS(=O)(=O)c1cc(Cl)ccc1OC,442*,108,0,8,0,-2,1
C=CCNC(=O)c1cc(-c2cccnc2)nc2ccccc12,441*,98,0,-4,0,5,1
CC(C)(C)c1ccc(OCCNCc2ccccc2)cc1,-7,104,8,12,0,-16,·
CCCCCCNc1c(C(=O)OCC)c(=O)[nH]c2ccccc12,778*,110,0,-2,0,-2,0
O=C(O)COCC(=O)NCc1nc(-c2ccc(C(F)(F)F)cc2)no1,-5,101,1,-4,0,-1,·
Cc1ccc(C2CC(c3cccs3)=NN2C(=O)CSc2nc(=O)n3ccc(C)cc3n2)cc1 (configuration not stated),-3,111,-2,46,0,4,·
Cc1cc(C)cc(C(=O)N2CCC3(CC2)NCCc2[nH]cnc23)c1,396*,82,-1,-6,0,4,0
COc1ccc(NC2CCCN(C(=O)c3ccccc3C(F)(F)F)C2)cc1 (configuration not stated),-8,105,-1,0,0,2,·
Nc1ncc(Br)cc1S(=O)(=O)N1CCCCCC1,16,76,0,1,0,-5,·
CCC(=O)NC(c1cccs1)c1cc([N+](=O)[O-])c2cccnc2c1OC (configuration not stated),·,·,1,13,0,16,·
CC(=O)O[C@@H]1C[C@@]2(C)[C@@H](CC[C@H]2[C@@H](C)/C=C\CC(C)C)C2=C[C@@H](O)[C@@]3(O)C[C@@H](O)[C@H](O)C[C@]3(CO)[C@]21O,·,·,-2,-1,0,0,·
Cc1cccc(C)c1NC(=O)C1(C)CCC(=O)N1C1CCN(Cc2ccccc2)CC1 (configuration not stated),·,·,-2,-5,0,-2,·
CN=C1SC(CC(=O)Nc2sc3c(c2C#N)CCCC3)C(=O)N1C (configuration not stated),364*,87,0,3,0,-3,0
